# Reference: PubChem BioAssay (NCI)
# This is part of a sample that, as a whole, favours compounds with a hit. Of some 79,000 tested, about 15% had one in any assay. Values without a mark were called inactive. Active and inactive are the calls of the source. Cut-off read from the data, not from the text of the source: active = growth inhibition above about 70%; inactive = the rest.
# Assay: NCI Yeast Anticancer Drug Screen. Data for the sgs1 strain (AID 173);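 note: 0% = growth of vehicle-only control cultures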
# Settings: S. cerevisiae sgs1 mutant, stronger effect = higher value
# Protocol: Growth inhibition of yeast strains with defined genetic alterations is measured as a screen for potential anti-cancer activity. Selected strains with alterations in DNA damage repair or cell cycle control were exposed to compounds and growth inhibition was measured relative to vehicle treated controls. The strain used in this assay is sgs1
Compound,growth inhibition (at 1.2 µM) [%],growth inhibition (at 3.7 µM),growth inhibition (at 11.0 µM),growth inhibition (at 33.0 µM),growth inhibition (at 100.0 µM)
S=C1SCN(C2CCCCC2)CN1C1CCCCC1,-36,-22%,-17%,24%,71% (active)
CN(C)CCCCN1c2ccccc2Sc2ccc(N=[N+]=[N-])cc21,10,42%,43%,67%,99% (active)
CCN(CC)CCN(C)CCc1ccc(Br)cc1,10,23%,49%,85% (active),94% (active)
O=C1C(=O)c2ccccc2C(O)=C1C(C1=C(O)c2ccccc2C(=O)C1=O)c1ccc(Cl)cc1,16,39%,74% (active),72% (active),63%
O=C1C=C(Cl)C(=O)N1c1cccc(Cl)c1,21,95% (active),99% (active),100% (active),99% (active)
O=C(O)CCCC1CCCc2c1ccc1ccccc21 (stereo not given),-1,-2%,6%,64%,99% (active)
O=C1CC(=O)c2ccccc21,-1,2%,6%,18%,57%
CC(C)(C)N=C(NO)c1ccccc1,1,7%,14%,39%,76% (active)
